From PubChem BioAssay AID2781 (National Center for Advancing Translational Sciences (NCATS), 2010)
Calls of active or inactive are those of the source.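 The calls were made as follows: active = compound whose NMR saturation transfer difference test with menin is positive, showing direct binding to the protein; inactive = the rest.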

molecular target: Menin (Homo sapiens) (UniProt O00255); experiment: Confirmation of Inhibitors Targeting the Menin-MLL Interaction in MLL Related Leukemias: NMR spectroscopy to verify direct binding of compounds to menin; details: purified menin, NMR STD binding, 100 uM
Summary of the method: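 Saturation transfer difference NMR at 600 MHz with 2.5 uM menin and 100 uM compound in 50 mM phosphate, 50 mM NaCl, 1 mM DTT, pH 7.5; repeated with 25 uM wild-type MLL peptide added.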

Menin (Homo sapiens), sequence (O00255 whole entry, looked up): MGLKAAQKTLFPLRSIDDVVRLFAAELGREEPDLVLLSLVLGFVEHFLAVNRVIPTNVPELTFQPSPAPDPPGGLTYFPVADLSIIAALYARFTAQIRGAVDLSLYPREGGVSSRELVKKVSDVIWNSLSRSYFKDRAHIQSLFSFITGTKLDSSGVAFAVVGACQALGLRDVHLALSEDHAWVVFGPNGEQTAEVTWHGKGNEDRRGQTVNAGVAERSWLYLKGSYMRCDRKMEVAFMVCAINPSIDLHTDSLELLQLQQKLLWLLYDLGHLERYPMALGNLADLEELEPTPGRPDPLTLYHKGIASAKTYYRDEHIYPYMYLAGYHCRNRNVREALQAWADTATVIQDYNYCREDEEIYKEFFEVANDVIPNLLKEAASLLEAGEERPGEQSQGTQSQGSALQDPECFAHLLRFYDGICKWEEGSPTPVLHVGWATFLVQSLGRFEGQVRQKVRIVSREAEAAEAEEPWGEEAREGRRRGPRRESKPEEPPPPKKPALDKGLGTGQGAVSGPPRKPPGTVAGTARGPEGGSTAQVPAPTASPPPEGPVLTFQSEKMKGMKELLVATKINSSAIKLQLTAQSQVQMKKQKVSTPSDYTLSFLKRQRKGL

Row | Structure (SMILES) | outcome
1 | CN(CCOc1ccc(Cl)cc1)CC(O)c1ccccc1 (stereo not given) | inactive; negative
2 | O=C(Nc1ccc(F)c(Cl)c1)c1cc(-c2ccco2)on1 | inactive; negative
3 | CNC[C@H](CC1CCCCC1)NC[C@H](Cc1ccccc1)NCCC12CC3CC(CC(C3)C1)C2 | inactive; negative
4 | COc1ccc2[nH]c3c(C)c4ccncc4c(C)c3c2c1 | inactive; negative
5 | COc1ccccc1C(=O)Nc1ccnn1C1CCN(CC2CC=CCC2)CC1 (stereo not given) | active; positive
6 | CCc1oc2ccccc2c1C(=O)c1cc(Br)c(O)c(Br)c1 | inactive; negative
7 | COc1ccccc1NS(=O)(=O)c1cc(NC(=O)Nc2cccc(C)c2)ccc1N1CCCCC1 | inactive; negative
8 | CS(=O)(=O)c1ccc2nc(NC(=O)Nc3cccc(Cl)c3)sc2c1 | inactive; negative
9 | CCCC(c1nnnn1Cc1cccs1)N1CCN(C2CCCC2)CC1 (stereo not given) | active; positive
10 | Oc1ccc(Nc2ncnc3c2oc2ccccc23)cc1 | inactive; negative
11 | O=C(CS)Nc1ccc2ccccc2c1 | inactive; negative
12 | CN(C)c1ccc(C2CC(=O)C=C(Nc3ccccc3N)C2)cc1 (stereo not given) | inactive; negative
13 | COc1ccc(Cn2nnnc2C(c2ccc3ncccc3c2)N2CCN(C3CCCCC3)CC2)cc1 (stereo not given) | active; positive
14 | NC(=NCCCCCCN=C(N)/N=C(\N)Nc1ccc(Cl)cc1)/N=C(\N)Nc1ccc(Cl)cc1 | inactive; negative
15 | O=C(Nc1nnc(-c2ccccc2SCc2ccccc2)s1)Nc1ccccc1F | inactive; negative
16 | O=C(O)CSc1cc(NS(=O)(=O)c2ccc(Br)cc2)c2ccccc2c1O | inactive; negative
17 | CCOC(=O)c1cnc2ccc(OCC)cc2c1N1CCN(C)CC1 | active; positive
18 | Cc1sc2ncnc(NC3CCN(Cc4ccccc4)CC3)c2c1C | active; positive
19 | N=C1c2ccccc2CN1c1ccc(N2CCOCC2)c(S(=O)(=O)Nc2ccc(Cl)cc2)c1 | inactive; negative
20 | CCC[n+]1c2ccccc2cc2ccccc21 | inactive; negative
